Out of some 5,500 compounds screened, about 2,000 (36%) were called active. Inconclusive results (about 18%) are left out. Cut-off read from the data, not from the text of the source: active = normalized growth mostly below about 0.91 (no sharp cut-off); inconclusive = no clear call, values can overlap the other calls; inactive = mostly above about 0.92. The list shows a part of the results.
Experiment: chemical genetic growth profiling, strain panel (AID 1159580);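 note: tested at 20 µM; growth read once vehicle control cultures reached saturation at 30 °C; 1 = growth at the plate median or of vehicle wells; lower values mean less growth of the strain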
Conditions: S. cerevisiae deletion strains, growth OD

Measured: normalized growth

C/C(=C\c1ccc(C(=O)O)cc1)c1ccc2c(c1)C(C)(C)CCC2(C)C
inactive: locus YAL040C, strain CLN3, stronger effect = lower value 1.04 | locus YCL061C, strain MRC1 (second series), stronger effect = lower value 1.02 | locus YDR150W, strain NUM1, stronger effect = lower value 1.01 | locus YDR363W, strain ESC2, stronger effect = lower value 1.02 | locus YER002W, strain NOP16, stronger effect = lower value 1 | locus YJR075W, strain HOC1, stronger effect = lower value 1.01 | locus YMR263W, strain SAP30, stronger effect = lower value 1.01 | locus YMR307W, strain GAS1, stronger effect = lower value 1.02 | locus YNL128W, strain TEP1, stronger effect = lower value 0.994 | locus YNL175C, strain NOP13, stronger effect = lower value 0.994 | locus YNL197C, strain WHI3, stronger effect = lower value 0.965 | locus YNL224C, strain SQS1, stronger effect = lower value 1 | locus YNL322C, strain KRE1, stronger effect = lower value 1.03 | locus YOR083W, strain WHI5 (second series), stronger effect = lower value 1.01 | locus YPL241C, strain CIN2, stronger effect = lower value 1.01

Source: PubChem BioAssay AID1159580 (chemical genetic matrix, 2015)
